Results as given in PubChem BioAssay (EPA / NIEHS).
Calls of active or inactive are those of the source. Rule for the calls: active = hit-call score of the fitted dose curve at least 0.9, where 1 is the maximum; inactive = score below 0.9.

Experiments:
[1] = ATG_GLI_CIS: Attagene CIS-FACTORIAL HepG2 Assay for human Zinc Finger Protein GLI1 (AID 2282945); conditions: HepG2, Attagene cis-factorial reporter mRNA, GLI element; actives raise or lower the signal
Outline: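 Bidirectional curve fits relative to DMSO, using reporter mRNA levels from RT-PCR plus capillary electrophoresis. Cells were HepG2 transiently carrying cis-regulated reporter constructs, harvested 24 h after dosing.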

[2] = molecular target: Bile acid receptor (Homo sapiens) (UniProt Q96RI1); assay: ATG_IR1_CIS: Attagene CIS-FACTORIAL HepG2 Assay for human Nuclear Receptor Subfamily 1 Group H Member 4 (NR1H4), IR1 submotif (AID 2282946); conditions: IR1 reporter transcription, actives raise or lower the signal
Outline: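 HepG2 cells transiently transfected with multiplexed cis-element reporter units read endogenous transcription factor activity. After 24 h compound exposure, reporter mRNA was quantified by RT-PCR, fluorescent labelling, HpaI digestion and capillary electrophoresis; bidirectional fitting versus DMSO baseline.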

[3] = ATG_GRE_CIS: Attagene CIS-FACTORIAL HepG2 Assay for human Glucocorticoid Response Elements (GRE) (AID 2282947); conditions: HepG2 GRE cis-reporter, Attagene multiplex mRNA; actives raise or lower the signal
Outline: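 Reporter transcripts read by RT-PCR with capillary electrophoresis fluorescence after a 24 h chemical exposure of HepG2 cells transiently transfected with multiple cis-element reporter units. Gain or loss fitted against DMSO.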

[4] = ATG_ISRE_CIS: Attagene CIS-FACTORIAL HepG2 Assay for human Interferon Regulatory Factor 1 (IRF1) binding to an Interferon-Stimulated Response Element (ISRE) (AID 2282948); conditions: HepG2 ISRE cis-reporter (Attagene), mRNA transcription readout; actives raise or lower the signal
Outline: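 Signal reflects induction or loss of ISRE-linked reporter mRNA in transiently transfected HepG2 cells after a 24 h treatment, detected by fluorescent RT-PCR fragments on capillary electrophoresis and normalised to DMSO.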

[5] = ATG_M_32_CIS: Attagene CIS-FACTORIAL HepG2 Assay for M32 Transcription Factor (Internal Marker) (AID 2282949); conditions: HepG2 Attagene cis-factorial M32 reporter, mRNA; actives raise or lower the signal;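 note: background control marker of the multiplexed CIS panel rather than a real target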
Outline: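 HepG2 human liver cells transiently transfected with cis-promoter-driven multiple reporter transcription units, dosed 24 h. Reporter mRNA quantified by RT-PCR, FAM-labelled primer extension, HpaI digest and capillary electrophoresis; bidirectional fit versus DMSO baseline.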

[6] = ATG_M_06_CIS: Attagene CIS-FACTORIAL HepG2 Assay for M06 Transcription Factor (Internal Marker) (AID 2282950); conditions: HepG2 Attagene CIS-FACTORIAL M06 internal marker reporter; actives raise or lower the signal
Outline: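 Internal background marker within multiplexed cis-reporter HepG2 system. Cells transiently transfected, dosed 24 h; reporter mRNA measured by RT-PCR, HpaI digestion and capillary electrophoresis. Bidirectional fit relative to DMSO.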

[7] = molecular target: Hypoxia-inducible factor 1-alpha (Homo sapiens) (UniProt Q16665); assay: ATG_HIF1a_CIS: Attagene CIS-FACTORIAL HepG2 Assay for human Hypoxia Inducible Factor 1 (HIF1A) (AID 2282951); conditions: HepG2 Attagene cis-factorial HIF1a reporter transcription; actives raise or lower the signal
Outline: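 Fluorescence intensity of capillary-separated, 6-FAM-labelled reporter amplicons gives mRNA induction in HepG2 cells carrying transfected cis-promoter reporter units; cells exposed 24 h, responses fitted up or down from DMSO.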

[8] = molecular target: Hepatocyte nuclear factor 6 (Homo sapiens) (UniProt Q9UBC0); assay: ATG_HNF6_CIS: Attagene CIS-FACTORIAL HepG2 Assay for human Hepatocyte Nuclear Factor 6 (HNF6) (AID 2282952); conditions: HepG2 Attagene cis-factorial HNF6 reporter transcription; actives raise or lower the signal
Outline: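 Twenty-four-hour chemical treatment of reporter-transfected HepG2 cells precedes RNA isolation, DNase-treated reverse transcription and PCR of reporter sequences. Labelled fragments are sized by capillary electrophoresis and fitted bidirectionally versus DMSO.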

[9] = molecular target: Heat shock factor protein 1 (Homo sapiens) (UniProt Q00613); assay: ATG_HSE_CIS: Attagene CIS-FACTORIAL HepG2 Assay for human Heat Shock Transcription Factor 1 (HSE) (AID 2282953); conditions: HepG2 HSE cis-reporter, Attagene RNA transcription; actives raise or lower the signal
Outline: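 HepG2 cells transfected with cis-promoter reporter units sensing endogenous transcription factor activity; reporter mRNA quantified 24 h post-dose by RT-PCR and capillary electrophoresis of 6-FAM-labelled products. Bidirectional fitting against DMSO.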

[10] = ATG_MRE_CIS: Attagene CIS-FACTORIAL HepG2 Assay for human Metal Responsive Element (MRE) (AID 2282954); conditions: HepG2 MRE cis-reporter transcription, Attagene multiplex; actives raise or lower the signal
Outline: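 Endogenous MRE-dependent transcription read as reporter mRNA in transiently transfected human HepG2 cells at 24 h. RNA reverse-transcribed, PCR-amplified, labelled and resolved by capillary electrophoresis; gain or loss relative to DMSO.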

[11] = molecular target: Paired box protein Pax-6 (Homo sapiens) (UniProt P26367); assay: ATG_Pax6_CIS: Attagene CIS-FACTORIAL HepG2 Assay for human Paired Box 6 (PAX6) (AID 2282956); conditions: HepG2 CIS-FACTORIAL PAX6 reporter transcription, RNA readout; actives raise or lower the signal
Outline: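 Values derive from bidirectional curve fitting of reporter mRNA signal relative to DMSO. HepG2 cells bearing transfected cis-regulated MRTUs were exposed for 24 h; transcripts were read by RT-PCR and capillary electrophoresis.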

[12] = ATG_PXRE_CIS: Attagene CIS-FACTORIAL HepG2 Assay for human Pregnane X Receptor Element (PXRE) (AID 2282957); conditions: HepG2 Attagene CIS-FACTORIAL PXRE reporter, mRNA; actives raise or lower the signal
Outline: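 Bidirectional activity, baselined to DMSO, derived from reporter mRNA fluorescence (RT-PCR plus capillary electrophoresis) in HepG2 cells bearing cis-promoter reporter units, 24 h exposure.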

[13] = ATG_PPRE_CIS: Attagene CIS-FACTORIAL HepG2 Assay for human Peroxisome Proliferator-activated Response Element (PPRE) (AID 2282958); conditions: HepG2 PPRE cis-element reporter, Attagene transcription factor profiling; actives raise or lower the signal
Outline: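 In this cell-based multiplex, a PPRE cis element drives a reporter sequence in transiently transfected HepG2 cells. Following 24 h treatment, labeled cDNA amplicons are sized and quantified by capillary electrophoresis, with DMSO defining baseline.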

[14] = ATG_RORE_CIS: Attagene CIS-FACTORIAL HepG2 Assay for human RAR-related Orphan Receptor Element (RORE) (AID 2282959); conditions: HepG2 Attagene cis-factorial RORE reporter, mRNA; actives raise or lower the signal
Outline: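 Endogenous factor activity at a cis response element is read as reporter transcript levels in HepG2 cells, 24 h post-dose. Transcripts are quantified by RT-PCR with capillary electrophoresis, and data fitted in both directions against DMSO.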

[15] = ATG_Sox_CIS: Attagene CIS-FACTORIAL HepG2 Assay for human SRY-box transcription factor (SOX) (AID 2282960); conditions: HepG2 Attagene cis-factorial SOX reporter, mRNA; actives raise or lower the signal
Outline: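 Measures mRNA induction of a SOX1-associated reporter in HepG2 after 24 h dosing. Fluorescently labelled RT-PCR fragments are separated by capillary electrophoresis, and gain or loss relative to DMSO control is fitted.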

[16] = molecular target: Transcription factor Sp1 (Homo sapiens) (UniProt P08047); assay: ATG_Sp1_CIS: Attagene CIS-FACTORIAL HepG2 Assay for human Specificity Protein 1 (Sp1) (AID 2282961); conditions: HepG2 Sp1 cis-reporter transcription, actives raise or lower the signal
Outline: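 Cells: HepG2, transiently transfected with cis-regulated multiplexed reporters. Exposure: 24 h. Detection: reporter transcripts amplified, fluorescently labeled, restriction-digested and sized by capillary electrophoresis. Analysis: bidirectional fit relative to DMSO.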

[17] = molecular target: Signal transducer and activator of transcription 3 (Homo sapiens) (UniProt P40763); assay: ATG_STAT3_CIS: Attagene CIS-FACTORIAL HepG2 Assay for human Signal Transducer and Activator of Transcription 3 (STAT3) (AID 2282963); conditions: HepG2, Attagene cis-factorial STAT3 reporter transcription; actives raise or lower the signal
Outline: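 Readout is reporter transcript quantified by RT-PCR and capillary electrophoresis, with 6-FAM primer extension and HpaI digestion. Total RNA is taken 24 h after dosing transiently transfected HepG2 carrying cis-regulated reporter units. Bidirectional fit against DMSO.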

[18] = ATG_TA_CIS: Attagene CIS-FACTORIAL HepG2 Assay for human TA Basal Promoter (AID 2282964); conditions: HepG2 Attagene CIS-factorial TA basal promoter reporter; actives raise or lower the signal
Outline: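 HepG2 cells transiently transfected with multiple reporter units under cis promoter elements, reporting endogenous transcription factor activity; this endpoint tracks the TA basal promoter as background control. Reporter mRNA after 24 h dosing measured by RT-PCR/capillary electrophoresis; bidirectional fits versus DMSO.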

[19] = ATG_SREBP_CIS: Attagene CIS-FACTORIAL HepG2 Assay for human Sterol Regulatory Element Binding (SREBP) (AID 2282962); conditions: HepG2 Attagene cis-factorial SREBP reporter, mRNA; actives raise or lower the signal
Outline: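 Values derive from bidirectional curve fitting with DMSO as baseline. The underlying measurement is reporter mRNA from cis-element-regulated units in transiently transfected HepG2, quantified by RT-PCR and capillary electrophoresis after 24 h exposure.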

[20] = ATG_PBREM_CIS: Attagene CIS-FACTORIAL HepG2 Assay for human Phenobarbital-responsive Enhancer Module (PBREM) (AID 2282955); conditions: HepG2 PBREM cis-reporter, Attagene multiplexed transcription; actives raise or lower the signal
Outline: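 Cells were transfected with cis-element reporter units and treated for 24 h, after which RNA was extracted and reporter transcripts measured by RT-PCR and capillary electrophoresis.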

Measured: AC50

Chain of Transcription factor Sp1 (Homo sapiens) (P08047 whole entry, looked up): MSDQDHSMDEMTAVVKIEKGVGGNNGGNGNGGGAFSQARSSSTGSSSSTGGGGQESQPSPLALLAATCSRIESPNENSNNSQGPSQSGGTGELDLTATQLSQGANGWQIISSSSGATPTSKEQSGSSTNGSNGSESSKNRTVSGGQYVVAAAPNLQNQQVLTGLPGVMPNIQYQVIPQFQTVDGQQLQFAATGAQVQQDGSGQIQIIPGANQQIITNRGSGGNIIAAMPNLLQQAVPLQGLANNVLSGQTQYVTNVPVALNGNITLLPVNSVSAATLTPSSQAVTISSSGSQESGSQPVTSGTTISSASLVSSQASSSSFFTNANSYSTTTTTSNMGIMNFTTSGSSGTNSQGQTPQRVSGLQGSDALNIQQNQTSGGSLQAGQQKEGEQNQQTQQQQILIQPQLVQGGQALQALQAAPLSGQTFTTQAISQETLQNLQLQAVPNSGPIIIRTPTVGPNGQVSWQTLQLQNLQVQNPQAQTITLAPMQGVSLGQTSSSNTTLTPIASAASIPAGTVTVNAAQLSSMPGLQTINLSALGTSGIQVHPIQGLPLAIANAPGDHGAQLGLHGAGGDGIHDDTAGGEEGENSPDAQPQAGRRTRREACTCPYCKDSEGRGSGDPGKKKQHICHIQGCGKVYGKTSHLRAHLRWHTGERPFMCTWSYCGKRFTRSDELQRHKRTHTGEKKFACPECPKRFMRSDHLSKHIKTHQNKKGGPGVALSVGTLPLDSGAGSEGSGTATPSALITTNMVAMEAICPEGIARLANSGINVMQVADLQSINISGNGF
Chain of Paired box protein Pax-6 (Homo sapiens) (P26367 whole entry, looked up): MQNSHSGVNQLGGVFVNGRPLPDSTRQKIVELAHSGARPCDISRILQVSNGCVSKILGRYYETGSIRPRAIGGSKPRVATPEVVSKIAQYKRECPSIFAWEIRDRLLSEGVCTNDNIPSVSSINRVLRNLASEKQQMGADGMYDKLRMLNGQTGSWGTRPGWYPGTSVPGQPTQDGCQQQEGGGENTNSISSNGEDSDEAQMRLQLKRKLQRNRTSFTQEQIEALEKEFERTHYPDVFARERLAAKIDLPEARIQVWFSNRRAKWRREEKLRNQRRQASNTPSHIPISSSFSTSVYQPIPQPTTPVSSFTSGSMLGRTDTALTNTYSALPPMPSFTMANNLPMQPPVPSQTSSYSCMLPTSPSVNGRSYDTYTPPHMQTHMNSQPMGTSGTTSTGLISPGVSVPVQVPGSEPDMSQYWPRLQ
Chain of Bile acid receptor (Homo sapiens) (Q96RI1 whole entry, looked up): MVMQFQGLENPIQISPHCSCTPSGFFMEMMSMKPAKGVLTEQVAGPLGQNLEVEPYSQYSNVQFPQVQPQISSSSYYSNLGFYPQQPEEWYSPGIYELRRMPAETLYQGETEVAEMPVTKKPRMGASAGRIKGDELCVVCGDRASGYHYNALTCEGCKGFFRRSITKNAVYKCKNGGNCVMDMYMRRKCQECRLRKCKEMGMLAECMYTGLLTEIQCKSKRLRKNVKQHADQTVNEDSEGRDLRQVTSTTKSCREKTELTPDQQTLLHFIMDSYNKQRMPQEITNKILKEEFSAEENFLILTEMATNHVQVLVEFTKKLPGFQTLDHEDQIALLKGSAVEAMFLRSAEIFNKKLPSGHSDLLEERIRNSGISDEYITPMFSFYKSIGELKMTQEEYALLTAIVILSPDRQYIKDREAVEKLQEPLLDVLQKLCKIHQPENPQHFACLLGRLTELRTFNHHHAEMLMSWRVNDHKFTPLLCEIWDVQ
Chain of Hypoxia-inducible factor 1-alpha (Homo sapiens) (Q16665 whole entry, looked up): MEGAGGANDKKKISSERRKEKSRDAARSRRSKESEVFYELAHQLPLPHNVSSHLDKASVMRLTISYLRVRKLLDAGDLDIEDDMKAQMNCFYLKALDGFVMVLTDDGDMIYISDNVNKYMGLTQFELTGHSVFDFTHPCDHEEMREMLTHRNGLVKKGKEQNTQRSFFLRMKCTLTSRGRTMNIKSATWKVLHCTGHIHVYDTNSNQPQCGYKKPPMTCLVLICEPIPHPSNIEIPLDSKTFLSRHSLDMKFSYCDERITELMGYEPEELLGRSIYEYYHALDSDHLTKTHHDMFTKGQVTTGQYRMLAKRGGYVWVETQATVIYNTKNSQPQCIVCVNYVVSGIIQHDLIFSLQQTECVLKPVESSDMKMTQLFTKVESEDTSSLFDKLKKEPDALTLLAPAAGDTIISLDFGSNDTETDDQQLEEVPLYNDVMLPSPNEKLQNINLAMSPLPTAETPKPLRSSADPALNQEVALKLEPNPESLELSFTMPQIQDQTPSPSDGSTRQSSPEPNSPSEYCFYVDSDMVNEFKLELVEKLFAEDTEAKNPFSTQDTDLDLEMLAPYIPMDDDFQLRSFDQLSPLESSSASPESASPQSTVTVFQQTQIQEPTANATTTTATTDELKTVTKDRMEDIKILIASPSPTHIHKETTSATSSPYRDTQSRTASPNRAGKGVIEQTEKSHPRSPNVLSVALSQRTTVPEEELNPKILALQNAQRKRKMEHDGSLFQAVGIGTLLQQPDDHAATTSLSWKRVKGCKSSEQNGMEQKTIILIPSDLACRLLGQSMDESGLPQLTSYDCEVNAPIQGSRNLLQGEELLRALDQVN
Chain of Hepatocyte nuclear factor 6 (Homo sapiens) (Q9UBC0 whole entry, looked up, the tested form may be a part): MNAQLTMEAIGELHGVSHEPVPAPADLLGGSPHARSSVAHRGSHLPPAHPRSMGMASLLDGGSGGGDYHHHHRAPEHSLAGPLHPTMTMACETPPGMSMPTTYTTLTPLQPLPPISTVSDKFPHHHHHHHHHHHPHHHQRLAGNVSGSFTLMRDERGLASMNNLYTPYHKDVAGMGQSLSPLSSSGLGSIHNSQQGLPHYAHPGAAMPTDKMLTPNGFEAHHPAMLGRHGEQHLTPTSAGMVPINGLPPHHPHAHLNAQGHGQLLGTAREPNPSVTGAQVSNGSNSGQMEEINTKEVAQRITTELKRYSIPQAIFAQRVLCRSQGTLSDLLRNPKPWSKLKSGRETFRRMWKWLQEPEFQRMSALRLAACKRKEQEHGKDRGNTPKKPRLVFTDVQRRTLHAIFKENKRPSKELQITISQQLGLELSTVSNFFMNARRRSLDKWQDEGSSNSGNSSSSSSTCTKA
Chain of Signal transducer and activator of transcription 3 (Homo sapiens) (P40763 whole entry, looked up): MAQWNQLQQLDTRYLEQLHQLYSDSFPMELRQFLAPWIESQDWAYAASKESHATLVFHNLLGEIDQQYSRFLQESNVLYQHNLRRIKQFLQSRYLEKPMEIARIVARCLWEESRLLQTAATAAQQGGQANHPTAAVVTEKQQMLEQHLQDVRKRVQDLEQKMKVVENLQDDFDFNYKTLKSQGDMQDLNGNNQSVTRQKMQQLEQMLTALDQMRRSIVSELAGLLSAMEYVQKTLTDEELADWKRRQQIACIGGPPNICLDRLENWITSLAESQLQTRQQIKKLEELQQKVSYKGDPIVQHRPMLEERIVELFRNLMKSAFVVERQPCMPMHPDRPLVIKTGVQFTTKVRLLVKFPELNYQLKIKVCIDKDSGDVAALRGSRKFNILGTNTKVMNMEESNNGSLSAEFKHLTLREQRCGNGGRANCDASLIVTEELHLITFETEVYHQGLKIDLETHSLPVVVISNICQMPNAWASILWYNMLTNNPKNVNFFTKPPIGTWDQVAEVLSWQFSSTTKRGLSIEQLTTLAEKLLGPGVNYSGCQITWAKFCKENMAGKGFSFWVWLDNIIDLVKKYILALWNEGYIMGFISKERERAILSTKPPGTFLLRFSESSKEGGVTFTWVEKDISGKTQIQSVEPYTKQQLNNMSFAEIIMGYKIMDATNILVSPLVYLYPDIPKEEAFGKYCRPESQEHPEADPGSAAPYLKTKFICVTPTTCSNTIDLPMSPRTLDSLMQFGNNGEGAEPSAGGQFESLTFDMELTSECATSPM
Chain of Heat shock factor protein 1 (Homo sapiens) (Q00613 whole entry, looked up): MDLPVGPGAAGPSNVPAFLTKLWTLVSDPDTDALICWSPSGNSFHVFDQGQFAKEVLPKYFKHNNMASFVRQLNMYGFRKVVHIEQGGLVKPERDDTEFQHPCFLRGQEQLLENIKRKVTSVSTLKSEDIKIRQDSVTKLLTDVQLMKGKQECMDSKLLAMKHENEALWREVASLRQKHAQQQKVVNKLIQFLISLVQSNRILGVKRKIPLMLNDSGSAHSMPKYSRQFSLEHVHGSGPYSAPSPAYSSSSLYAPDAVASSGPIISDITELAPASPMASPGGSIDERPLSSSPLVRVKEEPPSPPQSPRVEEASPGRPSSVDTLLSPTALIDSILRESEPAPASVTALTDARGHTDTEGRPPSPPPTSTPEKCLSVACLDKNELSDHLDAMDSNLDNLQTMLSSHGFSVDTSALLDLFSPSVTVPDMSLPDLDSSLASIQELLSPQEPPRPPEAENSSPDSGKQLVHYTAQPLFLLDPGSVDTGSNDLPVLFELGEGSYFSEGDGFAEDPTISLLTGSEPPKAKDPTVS

Oc1ccc(C2(c3ccc(O)c(C4CCCCC4)c3)CCCCC2)cc1C1CCCCC1
active: [3] 33.4 µM | [4] 55.9 µM | [9] 8.18 µM | [10] 11.1 µM | [11] 14.4 µM | [12] 0.175 µM | [15] 7.42 µM | [17] 62.4 µM
not listed: [19] | [20]
inactive: all other assays above

NS(=O)(=O)C(F)(F)C(F)(F)C(F)(F)C(F)(F)C(F)(F)C(F)(F)F
active: [10] 59 µM | [13] 50.2 µM
not listed: [12] | [20]
inactive: all other assays above

OCC(O)CC(F)(F)C(F)(F)C(F)(F)C(F)(F)F (stereo not given)
inactive: all assays above

NC(=O)C(F)(F)C(F)(F)C(F)(F)C(F)(F)C(F)(F)C(F)(F)C(F)(F)F
inactive: all assays above

O=C=NCc1cccc(CN=C=O)c1
not listed: [12]
inactive: all other assays above

Cc1cccc(C)n1
inactive: all assays above

CC(C)CCCC(C)CCO (stereo not given)
inactive: all assays above

CCOC(OCC)OCC
active: [12] 28 µM
inactive: all other assays above

CSc1ccc(O)cc1C
active: [12] 44.3 µM
not listed: [7] | [19] | [20]
inactive: all other assays above

CCCCC(CC)COC(=O)c1ccc(N(C)C)cc1 (stereo not given)
active: [12] 8.25 µM | [13] 32.6 µM
not listed: [7] | [20]
inactive: all other assays above

OCCC(O)CO (stereo not given)
not listed: [7] | [12] | [16]
inactive: all other assays above

CCC(=O)OC(C)c1ccccc1 (stereo not given)
active: [12] 26.5 µM
not listed: [9]
inactive: all other assays above

CCN=c1cc2oc3cc(NCC)c(C)cc3c(-c3ccccc3C(=O)OCC)c-2cc1C
active: [1] 16.3 µM | [2] 16.5 µM | [4] 8.05 µM | [9] 17 µM | [10] 9.29 µM | [11] 8.69 µM | [13] 17 µM | [15] 15.9 µM | [16] 9.7 µM | [19] 15.5 µM | [18] 11.1 µM
inactive: [3] | [5] | [6] | [8] | [20] | [12] | [14] | [17]

C=CC(=O)OCC(F)(F)C(F)(F)C(F)(F)COC(=O)C=C
active: [4] 35.9 µM | [10] 33.2 µM | [11] 50 µM | [15] 29.1 µM
not listed: [9] | [16]
inactive: all other assays above

NCC(F)(F)C(F)(F)C(F)(F)C(F)(F)C(F)(F)C(F)(F)C(F)(F)C(F)(F)F
not listed: [7] | [19] | [20]
inactive: all other assays above
